# Measured values published in PubChem BioAssay (Tox21).
# Values joined by “and” are separate entries in the source; they are usually repeats but may differ in a detail not shown here. Identical values can stand only once. Records with an inconclusive call do not appear. A call without a number means that no potency is given here. Where a structure was tested more than once in an assay, its records may differ in their call. Active and inactive are the calls of the source. Unless noted, calls follow the shape of the dose curve; as a rule, active = well fitted curve in the direction sought with a large enough effect in the repeat runs; inconclusive = weak or mixed curves; inactive = no such curve, though single readings can be large; an effect the other way counts as inactive or inconclusive.
# Legend:
# [1] = qHTS assay to identify small molecule antagonists of the progesterone receptor (PR) signaling pathway - cell viability counter screen (AID 1346798); also: series mostly up to about 92 µM; nearly all actives have a fitted effect of over 50% in size
# Summary of the method: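 PR-UAS-bla HEK293T cells in medium with 2% charcoal-stripped FBS were treated with compounds plus R5020 for 16 hr at 37C. Cell viability was then read by CellTiter-Glo luminescence after 30 min at room temperature in the same wells.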
# [2] = qHTS assay to identify small molecule agonists of the progesterone receptor (PR) signaling pathway - cell viability counter screen (AID 1346799; calls by dose curve; also: nearly all actives have a fitted effect of over 45% in size)
# Summary of the method: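 PR-UAS-bla HEK293T cells, 3,000 per well in medium with 2% charcoal-stripped FBS, were preincubated 6 hr at 37C, then exposed to compounds for 16 hr; viability was read as CellTiter-Glo luminescence after 30 min at room temperature.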
# [3] = qHTS assay to identify small molecule agonists of the TGF-beta/Smad signaling pathway - cell viability counter screen (AID 1346829); also: top concentration of the series differs between compounds; nearly all actives have a fitted effect of over 45% in size
# Summary of the method: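 HEK 293T SBE-bla line, 5 hr compound exposure at 37 C, multiplexed CellTiter-Glo viability read by luminescence.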
# [4] = qHTS assay to identify small molecule agonists of the TGF-beta/Smad signaling pathway (AID 1346859; active = well fitted activation curve with a large enough effect in the signal ratio in the repeat runs, not every such curve was filed as active; the % refers to the signal ratio; also: series mostly up to about 77 µM)
# Summary of the method: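 HEK 293T cells stably carrying a beta-lactamase reporter driven by the Smad binding element were seeded overnight, exposed to DMSO-dissolved compounds for 5 hr at 37 C, 5% CO2, then loaded with FRET substrate for 2 hr at room temperature.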
# [5] = Human pregnane X receptor (PXR) small molecule agonists, qHTS cell viability counter screen (AID 1346977); also: nearly all actives have a fitted effect of over 50% in size; also: potency is read from the fitted curve at half-maximal effect
# Summary of the method: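 PXR-Luc HepG2 cells in medium with 5% charcoal-stripped FBS were pre-incubated 5hr, then exposed to compounds for 24hr at 37C. Viability was read in the same wells by CellTiter-Fluor fluorescence, reagent added after 23hr with a 1hr incubation.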
# [6] = Caspase-3/7 induction in HepG2 cells by small molecules, qHTS assay (AID 1346978); also: nearly all actives have a fitted effect of over 15% in size
# Summary of the method: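 Wild-type HepG2 cells, 2,000/well, settled 5 hr at 37 C and 5% CO2, then compound-treated for 17 hr; caspase-3/7 activity read by luminescent Caspase-Glo 3/7 after 30 min at room temperature.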
# [7] = Caspase-3/7 induction in CHO-K1 cells by small molecules, qHTS cell viability counter screen (AID 1346979); also: nearly all actives have a fitted effect of over 35% in size; also: potency is read from the fitted curve at half-maximal effect
# Summary of the method: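 Wild-type CHO-K1 cells were seeded at 1,500 per well, rested 5hr at 37 C, then exposed to compounds in DMSO. After 16hr, CellTiter-Fluor reagent was added and fluorescence read 1hr later as the viability measure.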
# [8] = Caspase-3/7 induction in CHO-K1 cells by small molecules, qHTS assay (AID 1346980); also: nearly all actives have a fitted effect of over 15% in size
# Summary of the method: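 Wild-type CHO-K1 cells exposed to compounds for 17hr at 37 C, 5% CO2. Caspase-3/7 activity then measured by Caspase-Glo 3/7 luminescence after 30min at room temperature.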
# [9] = Caspase-3/7 induction in HepG2 cells by small molecules, qHTS cell viability counter screen (AID 1346981); also: nearly all actives have a fitted effect of over 30% in size; also: potency is read from the fitted curve at half-maximal effect
# Summary of the method: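 Steps: seed 2,000 HepG2 cells per well; incubate 5 hr at 37 C; pin-add compounds in DMSO; incubate 16 hr; add CellTiter-Fluor; after 1 hr at 37 C and 5% CO2, read fluorescence.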
# [10] = biological target: Nuclear receptor subfamily 1 group I member 2 (Homo sapiens) (UniProt O75469); assay: Human pregnane X receptor (PXR) small molecule agonists, qHTS assay (AID 1346982); also: nearly all actives have a fitted effect of over 35% in size; also: potency is read from the fitted curve at half-maximal effect
# Summary of the method: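 Agonist mode qHTS: PXR-Luc HepG2 cells plated 5 hr before DMSO-dissolved compounds were pinned in, cultured 24 hr at 37 C, 5% CO2; ONE-Glo luminescence readout.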
# [11] = biological target: Nuclear receptor subfamily 1 group I member 2 (Rattus norvegicus) (UniProt Q9R1A7); assay: Rat pregnane X receptor (rPXR) activation by small molecules, qHTS assay (AID 1346983); settings: rPXR luciferase reporter cells, One-Glo luminescence, 24 h; max activation: stronger effect = higher value; also: nearly all actives have a fitted effect of over 20% in size
# Summary of the method: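 Cell-based rPXR activation assay: rPXR cells, 2,000 per well, rested 5hr at 37 C, then exposed to compounds in DMSO for 24 hr at 37 C. Luciferase activity read by One-Glo luminescence after 30 min at room temperature.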
# [12] = biological target: Nuclear receptor subfamily 1 group I member 2 (Homo sapiens) (UniProt O75469); assay: Human pregnane X receptor (PXR) activation by small molecules, qHTS assay (AID 1346985); also: nearly all actives have a fitted effect of over 40% in size
# Summary of the method: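 DPX-2 cells (HepG2 co-transfected with a PXR response element and a CYP3A4-promoter luciferase construct) were seeded at 2,000 per well, rested 5 hr at 37C, then exposed to DMSO-dissolved compounds for 24 hr. Activation was read as luciferase luminescence.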
# [13] = biological target: Cytochrome P450 2D6 (Homo sapiens) (UniProt P10635); assay: Cytochrome P450 Family 2 Subfamily D Member 6 (CYP2D6) small molecule antagonists: luciferase reporter qHTS assay (AID 1671196); also: nearly all actives have a fitted effect of over 50% in size; also: potency is read from the fitted curve at half-maximal effect
# Summary of the method: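 P450-Glo format: CYP2D6 converts a proluciferin substrate to luciferin in an NADPH-driven reaction lasting 1 h at room temperature. Light output, proportional to CYP2D6 activity, reflects interference by test chemicals.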
# [14] = biological target: Cytochrome P450 2C19 (Homo sapiens) (UniProt P33261); assay: Cytochrome P450 Family 2 Subfamily C Member 19 (CYP2C19) small molecule antagonists: luciferase reporter qHTS assay (AID 1671197); also: nearly all actives have a fitted effect of over 65% in size; also: potency is read from the fitted curve at half-maximal effect
# Summary of the method: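 First, compounds are pinned into enzyme-substrate mix and held 10 min at room temperature. Second, NADPH regeneration solution is added and plates incubate 1 h at 37C. Third, detection reagent is added and luminescence read after 20 min.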
# [15] = biological target: Cytochrome P450 2C9 (Homo sapiens) (UniProt P11712); assay: Cytochrome P450 Family 2 Subfamily C Member 9 (CYP2C9) small molecule antagonists: luciferase reporter qHTS assay (AID 1671198); also: nearly all actives have a fitted effect of over 50% in size; also: potency is read from the fitted curve at half-maximal effect
# Summary of the method: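 P450-Glo proluciferin substrate with CYP2C9 enzyme; 10 min RT preincubation, then NADPH regeneration 1 h at 37C; luciferin detection reagent 20 min RT, luminescence in relative luminescence units.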
# [16] = biological target: Cytochrome P450 1A2 (Homo sapiens) (UniProt P05177); assay: Cytochrome P450 Family 1 Subfamily A Member 2 (CYP1A2) small molecule antagonists: luciferase reporter qHTS assay (AID 1671199); also: nearly all actives have a fitted effect of over 50% in size; also: potency is read from the fitted curve at half-maximal effect
# Summary of the method: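 Inhibition of CYP1A2 conversion of proluciferin to luciferin, detected by luminescence. Reaction run 1 h at room temperature with NADPH regeneration after brief compound preincubation.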
# [17] = biological target: Voltage-gated inwardly rectifying potassium channel KCNH2 (Homo sapiens) (UniProt Q12809); assay: Human Ether-a-go-go-Related Gene (hERG) channel small molecule antagonists: fluorescence cell-based qHTS assay (AID 1671200)
# Summary of the method: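 U2OS cells expressing the channel were plated at 1000 cells/well, incubated overnight at 37 C, then loaded with FluxOR II thallium-sensitive dye for 1 h at room temperature in the dark, with a further 10 min at room temperature before stimulation.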
# [18] = qHTS assay to identify small molecule antagonists of the TGF-beta/Smad signaling pathway - cell viability counter screen (AID 1346824); also: nearly all actives have a fitted effect of over 50% in size
# Summary of the method: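 SBE-bla HEK 293T cells, incubated overnight, then compound plus 0.25 ng/mL TGF-beta1 (stock added) for 5 hr at 37 C. Viability was read in the same wells by CellTiter-Glo luminescence after 30 min at room temperature.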
# [19] = biological target: Thyrotropin-releasing hormone receptor (Homo sapiens) (UniProt P34981); assay: qHTS assay to identify small molecule antagonists of the thyrotropin-releasing hormone receptor (TRHR) signaling pathway (AID 1346877; active = well fitted inhibition curve with a large enough effect in the repeat runs, not every such curve was filed as active; also: series mostly up to about 51 µM)
# Summary of the method: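 Cells (TRHR-HEK293) are plated and kept 18 h at 37 °C/5% CO2. A calcium-sensitive dye is added for 2 h, compound follows for 5 min at room temperature, and TRH is then given at 1 nM final.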
# [20] = biological target: Thyrotropin-releasing hormone receptor (Homo sapiens) (UniProt P34981); assay: qHTS assay to identify small molecule agonists of the thyrotropin-releasing hormone receptor (TRHR) signaling pathway (AID 1346891; calls by dose curve; also: series mostly up to about 58 µM)
# Summary of the method: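 TRHR-expressing HEK293 cells were plated 18 h at 37 °C/5% CO2, loaded with calcium dye 2 h at 37 °C, then given compound in DMSO; fluorescence was read kinetically for 3 min at 1 s intervals.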
# Chain of Thyrotropin-releasing hormone receptor (Homo sapiens) (P34981 whole entry, looked up): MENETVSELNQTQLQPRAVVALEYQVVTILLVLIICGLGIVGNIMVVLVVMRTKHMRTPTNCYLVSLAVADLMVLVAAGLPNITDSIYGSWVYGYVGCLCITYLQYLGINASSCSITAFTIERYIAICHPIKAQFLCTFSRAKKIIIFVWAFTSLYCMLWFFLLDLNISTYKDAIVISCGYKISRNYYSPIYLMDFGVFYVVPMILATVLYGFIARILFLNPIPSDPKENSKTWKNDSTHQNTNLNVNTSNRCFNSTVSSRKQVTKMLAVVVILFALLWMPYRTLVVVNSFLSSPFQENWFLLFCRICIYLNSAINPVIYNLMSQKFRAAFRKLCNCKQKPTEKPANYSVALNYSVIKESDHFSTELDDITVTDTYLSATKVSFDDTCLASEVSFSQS
# Chain of Cytochrome P450 2C9 (Homo sapiens) (P11712 whole entry, looked up): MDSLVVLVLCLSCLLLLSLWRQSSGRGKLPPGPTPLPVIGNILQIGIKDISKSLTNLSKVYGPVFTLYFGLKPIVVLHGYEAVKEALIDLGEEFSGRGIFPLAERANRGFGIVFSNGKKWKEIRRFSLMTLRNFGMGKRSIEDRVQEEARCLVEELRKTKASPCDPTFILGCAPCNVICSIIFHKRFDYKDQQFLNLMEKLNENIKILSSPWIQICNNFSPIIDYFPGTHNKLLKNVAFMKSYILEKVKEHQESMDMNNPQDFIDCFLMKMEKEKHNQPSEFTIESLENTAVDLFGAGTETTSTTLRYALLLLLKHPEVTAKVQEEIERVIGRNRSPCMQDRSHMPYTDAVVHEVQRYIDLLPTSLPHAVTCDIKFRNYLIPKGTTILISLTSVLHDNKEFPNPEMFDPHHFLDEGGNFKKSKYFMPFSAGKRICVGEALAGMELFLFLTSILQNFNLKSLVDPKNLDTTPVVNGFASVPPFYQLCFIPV
# Chain of Voltage-gated inwardly rectifying potassium channel KCNH2 (Homo sapiens) (Q12809 whole entry, looked up): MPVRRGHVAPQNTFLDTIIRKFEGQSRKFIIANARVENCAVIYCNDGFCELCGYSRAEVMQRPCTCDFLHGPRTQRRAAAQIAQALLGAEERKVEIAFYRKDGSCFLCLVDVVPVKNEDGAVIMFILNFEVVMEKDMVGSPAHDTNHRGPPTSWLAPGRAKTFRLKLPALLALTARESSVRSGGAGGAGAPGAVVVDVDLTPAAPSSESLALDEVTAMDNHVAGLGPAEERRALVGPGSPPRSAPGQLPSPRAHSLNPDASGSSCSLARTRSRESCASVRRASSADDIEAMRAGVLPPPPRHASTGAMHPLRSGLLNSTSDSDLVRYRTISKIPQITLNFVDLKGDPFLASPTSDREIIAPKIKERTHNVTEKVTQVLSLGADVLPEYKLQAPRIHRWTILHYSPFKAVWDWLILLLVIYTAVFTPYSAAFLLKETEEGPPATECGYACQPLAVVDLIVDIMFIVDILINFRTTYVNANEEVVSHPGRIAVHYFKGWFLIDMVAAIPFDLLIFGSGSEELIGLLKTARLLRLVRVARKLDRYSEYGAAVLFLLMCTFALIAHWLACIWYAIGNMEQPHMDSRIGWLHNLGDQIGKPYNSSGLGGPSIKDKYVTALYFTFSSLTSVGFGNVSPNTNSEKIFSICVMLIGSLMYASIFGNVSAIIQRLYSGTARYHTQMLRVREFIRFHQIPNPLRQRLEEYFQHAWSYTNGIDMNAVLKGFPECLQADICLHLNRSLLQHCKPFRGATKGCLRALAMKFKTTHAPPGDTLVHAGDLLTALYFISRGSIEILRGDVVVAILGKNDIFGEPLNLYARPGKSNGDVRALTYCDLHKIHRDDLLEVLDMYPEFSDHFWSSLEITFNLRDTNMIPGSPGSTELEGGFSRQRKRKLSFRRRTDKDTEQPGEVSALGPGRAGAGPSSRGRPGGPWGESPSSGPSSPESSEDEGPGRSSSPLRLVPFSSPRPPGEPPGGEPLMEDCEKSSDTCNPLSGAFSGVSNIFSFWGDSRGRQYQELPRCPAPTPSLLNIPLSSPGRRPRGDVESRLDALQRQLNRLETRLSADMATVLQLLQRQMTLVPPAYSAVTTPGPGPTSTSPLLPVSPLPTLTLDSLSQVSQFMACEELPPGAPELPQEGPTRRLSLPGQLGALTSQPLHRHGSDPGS
# Chain of Cytochrome P450 2D6 (Homo sapiens) (P10635 whole entry, looked up): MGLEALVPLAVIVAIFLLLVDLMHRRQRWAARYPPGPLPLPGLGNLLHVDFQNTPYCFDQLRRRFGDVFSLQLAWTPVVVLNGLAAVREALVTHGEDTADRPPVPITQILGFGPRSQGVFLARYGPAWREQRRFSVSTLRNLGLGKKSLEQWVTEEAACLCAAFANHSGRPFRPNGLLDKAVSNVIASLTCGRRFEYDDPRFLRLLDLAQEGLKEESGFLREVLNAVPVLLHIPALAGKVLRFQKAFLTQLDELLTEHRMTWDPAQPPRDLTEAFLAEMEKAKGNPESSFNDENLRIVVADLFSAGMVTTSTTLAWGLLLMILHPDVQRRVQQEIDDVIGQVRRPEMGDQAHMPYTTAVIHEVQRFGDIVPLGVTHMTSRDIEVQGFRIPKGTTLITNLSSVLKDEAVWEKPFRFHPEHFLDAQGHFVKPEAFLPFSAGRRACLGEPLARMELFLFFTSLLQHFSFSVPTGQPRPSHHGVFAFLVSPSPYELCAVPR
# Chain of Cytochrome P450 2C19 (Homo sapiens) (P33261 whole entry, looked up): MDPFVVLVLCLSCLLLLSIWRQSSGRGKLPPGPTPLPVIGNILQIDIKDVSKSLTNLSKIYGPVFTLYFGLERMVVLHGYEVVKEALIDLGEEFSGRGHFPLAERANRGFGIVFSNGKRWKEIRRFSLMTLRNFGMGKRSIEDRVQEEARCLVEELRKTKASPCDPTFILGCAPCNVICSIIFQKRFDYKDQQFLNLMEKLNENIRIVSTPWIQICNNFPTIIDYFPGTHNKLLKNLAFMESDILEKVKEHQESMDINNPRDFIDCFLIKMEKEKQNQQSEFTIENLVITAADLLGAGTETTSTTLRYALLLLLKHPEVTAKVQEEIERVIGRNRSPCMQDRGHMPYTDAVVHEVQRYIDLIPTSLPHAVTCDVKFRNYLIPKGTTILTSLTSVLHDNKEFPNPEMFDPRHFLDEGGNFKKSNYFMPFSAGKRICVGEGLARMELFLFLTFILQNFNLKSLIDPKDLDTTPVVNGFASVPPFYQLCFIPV
# Chain of Cytochrome P450 1A2 (Homo sapiens) (P05177 whole entry, looked up): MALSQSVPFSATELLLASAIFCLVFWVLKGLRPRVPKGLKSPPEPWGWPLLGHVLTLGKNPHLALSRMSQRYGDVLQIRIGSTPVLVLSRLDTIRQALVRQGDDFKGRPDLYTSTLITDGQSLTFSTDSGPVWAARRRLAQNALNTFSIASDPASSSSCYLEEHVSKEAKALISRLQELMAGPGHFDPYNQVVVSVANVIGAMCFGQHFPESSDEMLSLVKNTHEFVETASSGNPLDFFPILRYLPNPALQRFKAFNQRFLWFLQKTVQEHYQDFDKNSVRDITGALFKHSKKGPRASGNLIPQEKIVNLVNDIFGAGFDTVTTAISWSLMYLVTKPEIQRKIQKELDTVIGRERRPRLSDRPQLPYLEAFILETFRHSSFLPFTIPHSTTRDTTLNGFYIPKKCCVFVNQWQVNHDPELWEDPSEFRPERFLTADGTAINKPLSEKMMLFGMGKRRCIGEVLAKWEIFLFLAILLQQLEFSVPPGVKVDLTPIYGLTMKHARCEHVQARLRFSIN
# Chain of Nuclear receptor subfamily 1 group I member 2 (Homo sapiens) (O75469 whole entry, looked up): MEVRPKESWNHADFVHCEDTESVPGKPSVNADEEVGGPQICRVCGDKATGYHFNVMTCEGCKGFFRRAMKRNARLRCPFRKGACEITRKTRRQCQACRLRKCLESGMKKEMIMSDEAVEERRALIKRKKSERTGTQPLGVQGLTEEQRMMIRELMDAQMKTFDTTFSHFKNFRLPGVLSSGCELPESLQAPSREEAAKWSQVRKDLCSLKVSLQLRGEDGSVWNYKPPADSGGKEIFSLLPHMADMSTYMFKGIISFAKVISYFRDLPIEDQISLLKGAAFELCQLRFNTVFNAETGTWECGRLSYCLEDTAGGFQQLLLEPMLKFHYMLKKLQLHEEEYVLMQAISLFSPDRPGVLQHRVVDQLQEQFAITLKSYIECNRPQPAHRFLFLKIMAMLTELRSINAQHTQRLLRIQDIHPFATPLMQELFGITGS
# Chain of Nuclear receptor subfamily 1 group I member 2 (Rattus norvegicus) (Q9R1A7 whole entry, looked up): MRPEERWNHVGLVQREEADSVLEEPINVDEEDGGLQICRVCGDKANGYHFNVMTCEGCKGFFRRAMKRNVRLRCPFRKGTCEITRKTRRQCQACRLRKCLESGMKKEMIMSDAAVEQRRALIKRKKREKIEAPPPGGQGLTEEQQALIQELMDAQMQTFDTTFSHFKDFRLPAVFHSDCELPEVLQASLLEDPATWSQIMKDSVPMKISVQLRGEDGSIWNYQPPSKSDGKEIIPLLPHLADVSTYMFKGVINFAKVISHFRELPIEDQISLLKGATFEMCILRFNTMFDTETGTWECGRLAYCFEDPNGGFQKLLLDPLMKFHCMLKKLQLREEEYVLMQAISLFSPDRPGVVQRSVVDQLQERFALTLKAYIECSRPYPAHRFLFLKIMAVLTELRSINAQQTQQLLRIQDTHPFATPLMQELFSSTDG
SMILES,Potency [1],Potency [2],Potency [3],outcome [4],Potency [5],Potency [6],Potency [7],outcome [8],Potency [9],Potency [10],max activation [11],Potency [12],Potency [13],Potency [14],Potency [15],Potency [16],outcome [17],Potency [18],Potency [19],outcome [20]
CC(=O)Nc1cccc(O)c1,inactive,inactive,inactive,inactive,inactive,inactive,inactive,inactive,inactive,inactive,-2.31% (inactive),inactive,inactive,inactive,inactive,inactive,inactive,–,–,–
CCCCCCCCCCCCOCCO,–,inactive,inactive,inactive,inactive,inactive,–,inactive,inactive,61.1 µM (active) and inactive,–,–,inactive,25.2 µM (active) and inactive,–,31.7 µM (active) and 34.7 µM (active),inactive,inactive,inactive,inactive
CCc1ccc(CCOc2ccc(CC3SC(=O)NC3=O)cc2)nc1 (centres undefined),–,inactive,inactive,–,inactive,inactive,inactive,inactive,inactive,–,-8.65% (inactive),–,inactive,inactive,31.7 µM (active) and 30.9 µM (active),inactive,inactive,inactive,inactive,inactive
O=P(OC(CCl)CCl)(OC(CCl)CCl)OC(CCl)CCl,inactive,–,inactive,inactive,39.8 µM (active) and inactive,inactive,30.5 µM (active),–,30.5 µM (active),34.2 µM (active) and 6.11 µM (active),–,–,39.7 µM (active) and 35.6 µM (active),7.06 µM (active) and 35.6 µM (active),–,35.4 µM (active) and 31.7 µM (active),inactive,–,–,–
CC(C)(N)CO,inactive,inactive,inactive,inactive,inactive,inactive,inactive,–,inactive,60.9 µM (active) and inactive,–,–,inactive,–,–,inactive,inactive,–,inactive,inactive
CC(O)COCC(C)O (centres undefined),inactive,inactive,inactive,inactive,inactive,inactive,inactive,inactive,inactive,inactive,–,–,inactive,inactive,inactive,inactive,inactive,–,–,–
